Screens as filed in PubChem BioAssay.
BRCA1 expr act: qHTS Assay to Identify Small Molecule Activators of BRCA1 Expression. MCF7-BRCA1-FFLuc reporter, luminescence, 48 h; response scale: scaled: vehicle 0%, 10 µM genistein 100%. Potency, µM (titrated, usually from 46.1 µM), usual class: activators. AID 624202, 2012. 1.1% of 380,000 active; further: nearly all actives have a fitted effect of over 80% in size
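Quantitative HTS in MCF7 cells stably reporting BRCA1 expression via firefly luciferase. Compound treatment lasts 48 h at 37 °C in phenol-red free MEM. Activation is expressed relative to genistein at 10 microM and DMSO.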
GLP1R ag: qHTS of GLP-1 Receptor Agonists; HEK293 GLP-1R CRE-luciferase, luminescence, 4-6 h; cells express a hypersensitive GLP-1R form; Potency, µM (doses to about 45.6 µM), most hits filed as activators; 0.007% of 380,000 active; AID 624172, 2012
Target sequence (P43220 whole entry, looked up): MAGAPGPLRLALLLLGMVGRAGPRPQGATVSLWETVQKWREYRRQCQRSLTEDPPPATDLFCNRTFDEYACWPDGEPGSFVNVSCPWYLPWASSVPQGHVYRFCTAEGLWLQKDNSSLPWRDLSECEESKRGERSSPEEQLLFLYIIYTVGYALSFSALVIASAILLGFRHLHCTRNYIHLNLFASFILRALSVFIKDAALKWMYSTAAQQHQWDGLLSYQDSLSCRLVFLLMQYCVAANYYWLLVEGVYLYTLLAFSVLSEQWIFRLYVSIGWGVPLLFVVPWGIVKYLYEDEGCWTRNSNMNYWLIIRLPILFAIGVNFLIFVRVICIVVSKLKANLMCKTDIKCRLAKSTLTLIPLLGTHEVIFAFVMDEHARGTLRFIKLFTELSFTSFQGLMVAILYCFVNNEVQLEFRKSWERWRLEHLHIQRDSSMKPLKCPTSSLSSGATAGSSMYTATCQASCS
a7 integrin act: qHTS for Activators of Integrin-Mediated Alleviation for Muscular Dystrophy. alpha7betagal myoblasts, beta-gal FDG fluorescence, 48 h. Potency, µM (series often up to 38.3 µM), most hits filed as activators. 0.064% of 350,000 active; further: nearly all actives have a fitted effect of over 60% in size
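alpha7betagal+/- myoblasts (passage 13, 250/well) treated 48 h at 37C with compounds at 1:260 dilution of DMSO stock. Lysed, then beta-galactosidase activity read as FDG fluorescence (ex 480/em 540) after 30 min, with pre-read for autofluorescence.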
GLP1R cytotox: qHTS of GLP-1 Receptor Inverse Agonists: Cytotox Screen | HEK293 cAMP-luciferase reporter cells, luminescence, 24 h | Potency, µM (series often up to 38.3 µM), most hits filed as inhibitors | 0.13% of 410,000 active | AID 624418, 2012;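 further: loss of luciferase light is scored as toxicity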
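Compound-treated cells are incubated 24 hr at 37 deg C under 5% CO2 after a 12 hour attachment period, then luciferase detection reagent is added and luminescence is measured following 12 min at room temperature; lowered signal indicates toxicity.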
GLP1R inv ag: qHTS of GLP-1 Receptor Inverse Agonists (Inhibition Mode); Glucagon-like peptide 1 receptor (Homo sapiens), P43220; HEK293 GLP-1R CRE-luciferase, luminescence, 24 h; GLP-1R form is constitutively active; Potency, µM (top dose mostly 38.3 µM), most hits filed as inhibitors; 1.6% of 410,000 active; AID 624417, 2012; further: nearly all actives have a fitted effect of over 55% in size
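Inverse agonism was detected as reduced cAMP-driven luciferase luminescence after 24 h compound treatment. The cells were HEK293 clones expressing constitutively active human GLP-1R with the reporter. Reporter-only and GPR119 cell lines served as counterscreen controls.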
Of the large screens only hits and unclear results are named; the others gave an inactive call. Sampled rows, rich in hits. Any-hit rate of the full collection: about 2.7%. The call rests on the fitted dose curve; in most records, active means well fitted curve in the direction sought with a large enough effect; inconclusive means small, poorly fitted or top-dose-only effect, or another doubt; inactive means no such curve, though single readings can be large; an effect the other way counts as inactive or inconclusive.

COc1ccc(-n2c(-c3ccc(F)cc3)cn3c4c(=O)n(C)c(=O)n(C)c4nc23)cc1	none (no result: a7 integrin act)
COc1ccc(-c2noc(CCC(=O)NC3CCN(Cc4ccccc4)CC3)n2)cc1	GLP1R inv ag inconclusive
Cc1[nH]n(-c2ccc(Br)cc2)c(=O)c1/C=N/NC(=O)c1ccccc1	GLP1R inv ag inconclusive
Cc1ccc(C)c(N2CCN(C(=O)c3ccc4[nH]c(C)c(C)c4c3)CC2)c1	GLP1R inv ag 7.94µM (no result: BRCA1 expr act, GLP1R ag, a7 integrin act)
O=C(c1cccc(Cl)c1)N1CCN(Cc2ccc3c(c2)OCO3)CC1	GLP1R inv ag inconclusive
Cc1ccc(C(C)NC(=O)c2c(-c3ccccc3)noc2C)cc1C (stereo not given)	GLP1R inv ag 7.94µM
COc1ccc(S(=O)(=O)NCc2ccc3c(c2)CCN3C(=O)c2ccc(C)cc2)cc1Cl	none (no result: BRCA1 expr act, GLP1R ag, a7 integrin act)
c1ccc2c(c1)OC(CCCN1CCCCC1)c1ccccc1S2 (stereo not given)	GLP1R inv ag 7.9µM
O=[N+]([O-])c1cccc(-c2nc(-c3cccs3)c(-c3cccs3)[nH]2)c1	GLP1R inv ag 2.51µM
O=C1c2cccc3cc([N+](=O)[O-])cc(c23)C(=O)N1CCN1CCCC1	GLP1R inv ag 4.5µM
O=C(Cn1nnc(-c2ccccc2)n1)N1CCCCC1	none
Cc1onc(-c2c(F)cccc2Cl)c1C(=O)OCC(=O)NC(=O)NCC(C)C	GLP1R inv ag 13µM
Fc1ccc(N2N=C(c3cccs3)CC2c2ccccc2)cc1 (stereo not given)	GLP1R inv ag 11µM
CC(=O)c1ccc(NC(=O)CN2CCN(c3ncccn3)CC2)cc1	none
CCN(CC)CCCn1c2c(c(SCC(=O)Nc3nc4ccccc4s3)nc1=O)CCC2	GLP1R cytotox inconclusive, GLP1R inv ag inconclusive
CCn1c(O)c(C=Nc2ccccc2)sc1=S	BRCA1 expr act 3.16µM, GLP1R inv ag inconclusive
O=C(CN1C(=O)NC(c2ccccc2)(c2ccccc2)C1=O)N1CCN(c2ccc(F)cc2)CC1	a7 integrin act inconclusive, GLP1R cytotox inconclusive, GLP1R inv ag 7.94µM
CCc1cc2c(CN3CCN(Cc4ccccc4)CC3)cc(=O)oc2cc1O	GLP1R ag inconclusive, GLP1R inv ag inconclusive
CCCCNc1ncnc2oc(-c3ccco3)c(-c3ccco3)c12	none (no result: GLP1R ag, a7 integrin act, GLP1R cytotox, GLP1R inv ag)
CCOC(=O)c1c(C)oc2c1c(C=NCc1ccccn1)c(O)c1ccccc12	GLP1R cytotox inconclusive, GLP1R inv ag 22µM
O=C(NC(NC(=S)Nc1ccccc1)C(Cl)(Cl)Cl)c1cccc(Cl)c1 (stereo not given)	GLP1R cytotox inconclusive, GLP1R inv ag 7.94µM
CC(=O)c1cccc(NC(=O)c2cc(-c3ccco3)on2)c1	BRCA1 expr act 10µM
Cc1cc(C)n2nc(SCC(=O)N3CCc4ccccc43)nc2n1	none
COc1cc(S(=O)(=O)NCCOC23CC4CC(CC(C4)C2)C3)c(OC)cc1Cl	none
CC(=O)NNC(=O)CSc1nnc(-c2ccccc2)c(-c2ccccc2)n1	none
O=C(CN1C(=O)C2(SCC(=O)N2c2cccc(Cl)c2)c2ccccc21)NC1CCCCC1 (stereo not given)	none (no result: a7 integrin act)
CSc1nc2c(cnn2-c2ccccc2)c(=O)n1N	BRCA1 expr act inconclusive
CCCOc1ccc(/C=N/Nc2cccc([N+](=O)[O-])c2)c(O)c1	GLP1R cytotox inconclusive, GLP1R inv ag 4.47µM
COc1cc(C(=O)NCCOc2cc(C)cc(C)c2)cc(OC)c1OC	GLP1R inv ag inconclusive
O=[N+]([O-])c1ccc(-c2cc3ccccc3[nH]2)cc1	none (no result: GLP1R ag, a7 integrin act, GLP1R cytotox, GLP1R inv ag)
CC(=O)NC1=C(N(C)C2CCS(=O)(=O)C2)C(=O)c2ccccc2C1=O (stereo not given)	GLP1R cytotox inconclusive
Cc1ccc(C(=O)N(c2ccccc2)C2CC(C)N(C(=O)c3ccco3)c3ccccc32)cc1 (stereo not given)	GLP1R inv ag 10µM
c1ccc2oc(C3=NNC(=NC4CC4)SC3)cc2c1	GLP1R cytotox inconclusive, GLP1R inv ag 8.91µM
Cc1ccc(Cl)cc1NS(=O)(=O)c1ccc(N2CCCCS2(=O)=O)cc1	none (no result: BRCA1 expr act, GLP1R ag, a7 integrin act)
COc1ccc2c(c1)c1c(c(=O)n(-c3cccc(C)c3)c(=O)n1CC(=O)NCCC1=CCCCC1)n2C	none (no result: BRCA1 expr act, GLP1R ag, a7 integrin act)
Cc1cc(CN(C)C(=O)c2cc(COc3ccc(F)cc3Cl)on2)n[nH]1	BRCA1 expr act 7.9µM
CCC1=NN(C(=O)COc2ccccc2C)C(O)(c2ccncc2)C1 (stereo not given)	none
COc1ccc(CCNc2ncccc2C#N)cc1OC	BRCA1 expr act 4µM, a7 integrin act inconclusive
O=C(NC1CC2CCCC(C1)N2C(=O)Nc1ccc(Cl)c(C(F)(F)F)c1)C1CC1 (stereo not given)	GLP1R inv ag 10µM
Cc1ccc2c(c1)COc1c3ccc(C(=O)N[C@@H](CO)C(C)C)cc3nn1-2	BRCA1 expr act 6.3µM
C(=N\N1CCN(c2ccccn2)CC1)/c1cccc2ccccc12	GLP1R inv ag inconclusive
Cc1ccccc1NS(=O)(=O)c1ccc2[nH]c3c(c2c1)CCCCC3	GLP1R inv ag 10µM (no result: a7 integrin act)
O=C(Nc1ccc(Cl)cc1)c1cc2c(-c3ccccc3)nn(-c3ccccc3)c2s1	none (no result: a7 integrin act)
Cc1[nH]n(-c2ccccc2)c(=O)c1/C=N/NC(=O)c1cccc(F)c1	GLP1R inv ag 7.94µM
O=C1/C(=C/Nc2ccc3c(c2)OCO3)CCc2ccccc21	BRCA1 expr act inconclusive, GLP1R inv ag inconclusive
CCOC(=O)c1cnc(-n2nc(C)cc2C)nc1NC1CCCC1	GLP1R cytotox inconclusive, GLP1R inv ag 2.51µM
O=C(c1ccc(F)cc1F)N1CCC(c2nc(-c3ccc(S(=O)(=O)N4CCCC4)cc3)no2)CC1	none (no result: BRCA1 expr act, GLP1R ag, a7 integrin act)
Cn1cc(CNCc2ccccc2OCC(O)CN2CCc3ccccc3C2)cn1 (stereo not given)	GLP1R cytotox inconclusive, GLP1R inv ag 8.9µM
COC(=O)c1cc2c(-c3ccccc3)cc3ccccn3c-2c1C(=O)OC	GLP1R cytotox inconclusive, GLP1R inv ag 7.9µM
CC(C)n1c(NCc2nc3ccccc3n2C)nc2ccccc21	none
CCCS(=O)(=O)c1c(S(=O)(=O)CCC)c2cc(CC)ccn2c1C(=O)c1ccc(Cl)cc1	none (no result: BRCA1 expr act, GLP1R ag, a7 integrin act)
Cc1cccnc1NC(=S)NC(=O)c1cccs1	GLP1R cytotox inconclusive, GLP1R inv ag inconclusive
CC(C)OC(=O)CSc1nc2cc3c(cc2cc1C#N)OCO3	BRCA1 expr act 4.5µM
COc1ccc(C2CC(=O)c3cnc4c(-c5ccc(F)cc5)c(C)nn4c3C2)cc1OC (stereo not given)	none (no result: a7 integrin act)
CN(C)c1ccc(/C=C/c2ccnc3c(N)cccc23)cc1	none (no result: GLP1R ag, a7 integrin act, GLP1R cytotox, GLP1R inv ag)
Cc1c(C(=O)N2c3ccccc3CC2C)oc2ccccc12 (stereo not given)	GLP1R inv ag 10µM
